Results: PubChem BioAssay (NCATS)
Records with an inconclusive call do not appear. The source made the active and inactive calls. Unless noted, the call rests on the fitted dose curve; in most records, active means well fitted curve in the direction sought with a large enough effect; inconclusive means small, poorly fitted or top-dose-only effect, or another doubt; inactive means no such curve, though single readings can be large; an effect the other way counts as inactive or inconclusive.

Tests used:
[1] = P-glycoprotein substrates identified in KB-8-5-11 adenocarcinoma cell line, qHTS therapeutic library screen (AID 1346987); further: nearly all actives have a fitted effect of over 65% in size
Summary of the method: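 Steps: plate 500 KB-8-5-11 cells/well in DMEM + 10% FCS (colchicine removed); pin compounds in dose-response; incubate 72 h, 37 degree C, 5% CO2; add CellTiter-Glo, 5 min; read luminescence.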

[2] = NS1 protein of Zika virus - qHTS assay to identify small molecule inhibitors in human HEK 293 cells (AID 1347053); further: nearly all actives have a fitted effect of over 55% in size
Summary of the method: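 HEK 293; 20 h pre-culture, 37 C/5% CO2; cpd 1 h pre-infection; ZIKV MR766, MOI = 0.5, 24 h, 37 C; TR-FRET NS1 readout (two anti-NS1 Abs); norm. to no-virus vs infected.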

[3] = qHTS for Inhibitors of the Functional Ribonucleoprotein Complex (vRNP) of Lassa (LASV) Arenavirus: Viability assay - alamar blue signal for LASV Primary Screen (AID 1347083; calls by dose curve; tested in HEK293 reporter line; further: nearly all actives have a fitted effect of over 80% in size)
[4] = qHTS for Inhibitors of the Functional Ribonucleoprotein Complex (vRNP) of Lymphocytic Choriomeningitis Arenaviruses (LCMV): Viability assay - alamar blue signal for LCMV Primary Screen (AID 1347085; calls by dose curve; tested in HEK293 reporter line; further: nearly all actives have a fitted effect of over 80% in size)
[5] = qHTS of pediatric cancer cell lines to identify multiple opportunities for drug repurposing: Primary screen for TC32 cells (AID 1347089); further: nearly all actives have a fitted effect of over 60% in size
Summary of the method: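 A viability screen of TC32 cells was run over 48 h, with primary MIPE doses spanning 0.78 nM–46 µM and NPC doses 0.59 nM–46 µM. ATP luminescence (CellTiter-Glo) served as the read-out.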

[6] = qHTS for Inhibitors of the Functional Ribonucleoprotein Complex (vRNP) of Lassa (LASV) Arenavirus: LASV Primary Screen - GLuc reporter signal (AID 1347082; calls by dose curve; tested in HEK293 reporter line; further: nearly all actives have a fitted effect of over 60% in size)
[7] = qHTS of pediatric cancer cell lines to identify multiple opportunities for drug repurposing: Primary screen for DAOY cells (AID 1347090); further: nearly all actives have a fitted effect of over 55% in size
Summary of the method: (§1)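 Eight- or eleven-point concentration series, 48 h treatment at 37 degrees C in growth media; readout CellTiter-Glo luminescence. Potency and efficacy were taken from the concentration-response curves.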

[8] = qHTS of pediatric cancer cell lines to identify multiple opportunities for drug repurposing: Primary screen for SJ-GBM2 cells (AID 1347091)
Summary of the method: as §1

[9] = qHTS of pediatric cancer cell lines to identify multiple opportunities for drug repurposing: Primary screen for A673 cells (AID 1347092); further: nearly all actives have a fitted effect of over 45% in size
Summary of the method: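 Titration-based qHTS on A673 cells: MIPE compounds spanned 11 points (0.78 nM to 46 µM final), NPC compounds 8 points (0.59 nM to 46 µM final). Viability after 48 h was measured by ATP luminescence.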

[10] = biological target: Nucleoprotein (Lymphocytic choriomeningitis virus (strain Armstrong)) (UniProt P09992); experiment: qHTS for Inhibitors of the Functional Ribonucleoprotein Complex (vRNP) of Lymphocytic Choriomeningitis Arenaviruses (LCMV): LCMV Primary Screen - GLuc reporter signal (AID 1347086; calls by dose curve; further: nearly all actives have a fitted effect of over 70% in size)
Chain of Nucleoprotein (Lymphocytic choriomeningitis virus (strain Armstrong)) (P09992 whole entry, looked up): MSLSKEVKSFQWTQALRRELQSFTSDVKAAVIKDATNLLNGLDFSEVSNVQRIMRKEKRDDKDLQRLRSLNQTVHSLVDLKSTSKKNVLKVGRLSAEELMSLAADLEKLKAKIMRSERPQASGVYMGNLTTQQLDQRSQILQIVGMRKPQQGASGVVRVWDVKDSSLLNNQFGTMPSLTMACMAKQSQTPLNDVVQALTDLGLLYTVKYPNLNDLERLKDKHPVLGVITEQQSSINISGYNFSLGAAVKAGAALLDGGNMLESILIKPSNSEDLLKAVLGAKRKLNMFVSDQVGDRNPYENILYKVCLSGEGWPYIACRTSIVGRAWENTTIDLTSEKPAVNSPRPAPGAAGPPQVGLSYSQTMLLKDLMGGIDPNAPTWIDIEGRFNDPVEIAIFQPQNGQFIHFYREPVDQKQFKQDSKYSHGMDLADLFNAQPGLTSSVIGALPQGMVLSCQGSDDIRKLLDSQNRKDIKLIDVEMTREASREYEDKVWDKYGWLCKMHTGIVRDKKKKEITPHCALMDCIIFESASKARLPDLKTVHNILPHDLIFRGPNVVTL

Measured: Potency
Potency means the concentration at half of the fitted maximal effect.

COc1nn(CSP(=S)(OC)OC)c(=O)s1
inactive: [1] | [2] | [3] | [4] | [5]

CC(=O)O[C@@]12CO[C@H]1C[C@H](O)[C@@]1(C)C(=O)[C@H](O)C3=C(C)[C@@H](O)C[C@@](O)([C@@H](OC(=O)c4ccccc4)[C@@H]21)C3(C)C
active: [1] 7430 nM | [3] 13700 nM | [4] 21700 nM | [5] 9300 nM | [7] 18700 nM | [8] 1480 nM | [9] 1480 nM
inactive: [6]

CO/C=C(/C(=O)OC)c1ccccc1Oc1cc(Oc2ccccc2C#N)ncn1
active: [1] 3160 nM | [2] 14100 nM | [3] 22400 nM | [10] 10000 nM | [7] 9690 nM

c1cc2ccc3cccc4ccc(c1)c2c34
inactive: [1] | [2] | [6] | [3] | [10] | [5] | [7] | [8] | [9]

C[C@]12CC[C@H]3[C@@H](CCC4=CC(=O)CC[C@@]43C)[C@H]1CC[C@H]2OC(=O)CCC1CCCC1
inactive: [1] | [2] | [6] | [5] | [7] | [8]
active: [4] 6110 nM

O=C(Oc1ccc([N+](=O)[O-])cc1)N1CCN(Cc2cccc(Oc3ccccc3)c2)CC1
inactive: [1] | [2] | [5] | [8]
active: [3] 24300 nM | [10] 6850 nM | [9] 18700 nM

CC=C(C)C(=O)O[C@H]1C(C)=C2[C@@H]3OC(=O)[C@@](C)(O)[C@@]3(O)[C@@H](OC(=O)CCC)C[C@](C)(OC(C)=O)[C@@H]2[C@@H]1OC(=O)CCCCCCC
active: [1] 1870 nM | [2] 332 nM | [3] 769 nM | [7] 469 nM | [8] 41.8 nM | [9] 23.5 nM

O=S(=O)(F)Cc1ccccc1
active: [3] 1530 nM
inactive: [1] | [2] | [10] | [5] | [7] | [8]

N=c1c2c(-c3ccccc3)c(-c3ccccc3)n(Cc3ccccc3)c2ncn1C1CCC(O)CC1 (stereo not drawn)
active: [1] 935 nM | [2] 26400 nM | [3] 1090 nM | [4] 544 nM | [10] 1720 nM | [8] 18700 nM | [9] 18700 nM
inactive: [7]

CC[C@@H]1[C@@H](C)O[C@@](O)([C@@H](C)[C@H](O)[C@H](C)[C@H]2OC(=O)C=CC=C[C@@H](C)[C@@H]([C@@H](C)[C@@H](O)[C@H](C)[C@@]3(O)C[C@H](O[C@H]4C[C@H](O)[C@H](O)[C@H](C)O4)[C@H](CC)[C@@H](C)O3)OC(=O)C=CC=C[C@@H]2C)C[C@H]1O[C@H]1C[C@H](O)[C@H](O)[C@H](C)O1
active: [1] 3320 nM | [2] 1050 nM | [3] 43200 nM | [4] 38500 nM | [10] 13700 nM | [5] 18600 nM | [7] 469 nM | [8] 526 nM | [9] 743 nM

O=C(Nc1ccncc1)C(=O)c1cn(Cc2ccc(Cl)cc2)c2ccccc12
active: [1] 33.2 nM | [2] 9.3 nM | [4] 54.4 nM | [7] 93.5 nM | [8] 41.8 nM | [9] 74.3 nM
inactive: [6]

Clc1ccccc1C(c1ccccc1)(c1ccccc1)n1cccn1
inactive: [1] | [6] | [3] | [4] | [10] | [5] | [7] | [9]

O=[N+]([O-])c1cc([N+](=O)[O-])c2ccccc2c1
inactive: [1] | [2] | [6] | [3] | [10] | [5] | [7] | [8] | [9]

Nc1ccc(N=Nc2ccccc2)cc1
inactive: [1] | [2] | [10]
active: [9] 24300 nM

CC(C)[C@H]1C(=O)N[C@H](CO)Cc2c[nH]c3cccc(c23)N1C
active: [4] 10900 nM
inactive: [1] | [2] | [6] | [10] | [5] | [8]

C[C@@]12OC(=O)[C@]1([C@@H](O)[C@@H]1C=CCCC1)NC(=O)[C@H]2CCCl
active: [1] 148 nM | [2] 833 nM | [6] 34300 nM | [4] 24300 nM | [5] 7390 nM | [7] 118 nM | [8] 10.5 nM | [9] 46.9 nM

CC(C)(O)C=CC(=O)[C@](C)(O)[C@H]1[C@H](O)C[C@]2(C)[C@@H]3CC=C4[C@@H](C=C(O)C(=O)C4(C)C)[C@]3(C)C(=O)C[C@@]12C
active: [1] 118 nM | [2] 3320 nM | [3] 3060 nM | [4] 9680 nM | [10] 10900 nM | [5] 1310 nM | [7] 187 nM | [8] 209 nM | [9] 187 nM
